Screening data from PubChem BioAssay.
Not all results are given here.
LmPK activator: activators of Leishmania mexicana pyruvate kinase | Q27686 | purified LmPK, Kinase-Glo ATP luminescence, 1 h | activity change, negative = inhibition, % at 57.5 µM | 290,000 tested, under 10 active | AID 1722; calls by dose curve
Target sequence (Q27686 whole entry, looked up): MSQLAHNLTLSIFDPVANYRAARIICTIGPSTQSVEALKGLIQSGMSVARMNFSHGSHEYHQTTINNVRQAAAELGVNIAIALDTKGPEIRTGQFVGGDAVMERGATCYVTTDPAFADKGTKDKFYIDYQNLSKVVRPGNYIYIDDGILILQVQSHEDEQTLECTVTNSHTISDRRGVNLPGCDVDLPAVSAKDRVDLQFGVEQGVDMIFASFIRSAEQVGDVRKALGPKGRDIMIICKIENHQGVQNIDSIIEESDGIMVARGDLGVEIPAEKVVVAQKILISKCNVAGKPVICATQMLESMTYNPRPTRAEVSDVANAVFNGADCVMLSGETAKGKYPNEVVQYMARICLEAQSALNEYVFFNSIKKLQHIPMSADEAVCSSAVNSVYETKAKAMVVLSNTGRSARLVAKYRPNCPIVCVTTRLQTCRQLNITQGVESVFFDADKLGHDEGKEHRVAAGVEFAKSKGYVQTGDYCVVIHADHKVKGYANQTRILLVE
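Coupled luminescent assay: ATP produced by LmPK (0.1 nM) from ADP (0.1 mM, ~10-fold below Km) and PEP (0.5 mM, at Km) after 1 h RT, detected with Kinase-Glo. Data scaled between no-enzyme and uninhibited controls.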
* hit, by the source's call.

SMILES	LmPK activator
Oc1ccc(CCNc2c3ccccc3nc3ccccc23)cc1O	-53.5
CCOc1ccc(NC(=O)Nc2cccs2)cc1	-38.5
O=C(CBr)c1ccc([N+](=O)[O-])c(CS(=O)(=O)c2ccc(Cl)cc2)c1	1.9
COCC(=O)Nc1cc(C(=O)Nc2ccccc2)ccc1Cl	-50.6
COc1ccc(C(=O)NN/C(=N/S(=O)(=O)c2ccc(C)cc2)c2ccccc2)cc1	-34.8
S=c1[nH]nc(Cn2cnc3ccccc32)n1-c1ccccc1Cl	-44.5
O=[N+]([O-])c1ccc(OCc2n[nH]c(=S)n2-c2ccccc2)cc1	-30.3
C=CCOc1ccc(C=Nc2ccc(Cl)cc2)c(O)c1	-33.1
CC(C)OC(=O)Nc1ccc2c(c1)N(C(=O)N1CCN(C)CC1)c1ccccc1CC2	-47.0
Cc1ccc(C=C2C(=O)c3ccccc3C2=O)s1	-124.2
COc1ccc(C(=O)Nc2cc(OC)nc(OC)n2)cc1	-52.0
CCn1cc(C(=O)O)c(=O)c2cnc(N3CCN(C(=S)NC(=O)c4ccc(Br)cc4)CC3)nc21	-50.1
Cc1ccc(S(=O)(=O)c2ccccc2)cc1S	-63.2
CSC1=N/C(=C/c2ccc(-n3cncn3)cc2)C(=O)N1	-40.4
Cc1ccccc1OCC(=O)Nc1ccccc1-c1ccccc1	-39.1
COc1ccccc1NC(=O)Nc1ccc(C(=O)N2CCCCC2)cc1	-48.0
Cc1cc(N2C(=O)C=CC2=O)c([N+](=O)[O-])cc1C	-32.0
O=c1oc(-c2ccco2)nc2sc3c(c12)CCCC3	-43.0
COc1ccccc1-c1nc(-c2cccc(C)c2)no1	-34.2
COc1cc(N=Nc2cccc(S(N)(=O)=O)c2)c2ccccc2c1N	-45.2
CN1C(=O)/C(=C/c2cc(N=Nc3ccccc3)ccc2O)SC1=S	-45.3
c1coc(-c2nnc(-c3ccco3)nn2)c1	-30.4
Cc1[nH]n(-c2ccc([N+](=O)[O-])cc2)c(=O)c1C=NCCN1CCN(C(=O)C(C)C)CC1	-73.3
Cc1occc1C(=O)N/N=C/C(Br)=C\c1ccccc1	-46.7
OCc1c[nH]c(=S)n1CCOc1cccc(C(F)(F)F)c1	-34.6
SMILES	LmPK activator
O=C(Nc1nc2c(s1)C(=O)CCC2)c1ccccc1	-50.8
CCN1C(=O)/C(=C/C=C2\N(CC)c3cc(S(=O)(=O)N(C)C)ccc3N2c2ccccc2)SC1=S	-40.1
N/C(=N\OC(=O)c1ccc2c(c1)OCO2)c1ccncc1	-65.8
CC1=C/C(=C(\c2cc(C)c(O)c(Br)c2)c2ccccc2S(=O)(=O)O)C=C(Br)C1=O	-92.8
Cc1ccsc1/C=N/Nc1nc(=O)[nH]nc1C	-90.6
Cc1ccc(-n2c(-c3c(-c4ccccc4)noc3C)n[nH]c2=S)cc1	-76.3
CCOc1ccc(NC(=O)Nc2cc(C)ccc2F)cc1	-97.5
COc1ccc2c(=O)c(-c3ccc4c(c3)OCO4)coc2c1	-32.6
Cc1ccc(/C=C/c2nc3ccccc3[nH]2)o1	-64.0
c1ccc(-c2nc(-c3nccc4ccccc34)oc2-c2ccccc2)cc1	-30.1
COc1ccc(NC(=O)OC(C)C)cc1	-39.0
COc1ccc(OC)c(S(=O)(=O)ON2C(=O)c3ccccc3C2=O)c1	-59.2
CCS(=O)(=O)c1ccc2oc(Nc3ccccc3C)nc2c1	-57.4
Oc1ccc(CCc2n[nH]c(=S)n2-c2ccc(F)cc2)cc1	-94.9
O=C1NN(c2ccccc2)C(=O)/C1=C\c1ccc(-c2cc([N+](=O)[O-])ccc2O)o1	-61.0
Cc1nc(C2COc3ccccc3O2)sc1C(=O)O (configuration not stated)	-57.3
C/C(=N\OC(=O)c1ccccc1F)c1nccs1	-43.6
Cc1nc(NC(=O)c2cccs2)ccc1Br	-42.3
CCc1ccc(NC(=O)Nc2ccsc2C(=O)OC)cc1	-30.8
CCc1nc2sc3c(O)cc(=O)[nH]c3c2cc1C	-36.7
CCOC(=O)c1c(N2C(=O)C=CC2=O)sc(C)c1C	-37.3
CCN(CC)c1ccc2c(-c3ccc(S(=O)(=O)O)cc3S(=O)(=O)[O-])c3ccc(=[N+](CC)CC)cc-3oc2c1	-35.6
CCCCc1n[nH]c(=S)n1Cc1ccc(C)cc1	-38.7
Cc1ccc(C(=O)Nc2ccc(C(=O)N3CCCCC3)cc2)o1	-41.9
O=C(NC(=O)c1ccccc1O)c1ccc2c(c1)CCO2	-40.6
SMILES	LmPK activator
CSc1n[nH]c(=O)n1-c1ccc(Cl)cc1	-40.5
CCc1ccccc1NC(=O)Nc1ccc2c(c1)OCO2	-31.1
COc1ccc(C(=O)Nc2ccccc2C(=O)N/N=C/c2ccncc2)cc1OC	-73.6
CCOC(=O)N1CCN(Cc2nnc(-c3ccccc3C)o2)CC1	-115.1
O=C1N=c2ccc([N+](=O)[O-])cc2=C1c1sc(=O)[nH]c1O	-31.9
Cn1ccnc1SCC(=O)c1ccc(Br)cc1	-40.3
O=C(/C=C/c1ccc2c(c1)OCO2)Nc1cccnc1	-61.2
CC(C)n1c(=S)[nH]c2cc(Cl)ccc21	-50.6
COc1ccc(/C=C2\N=C(SC)N(C)C2=O)cc1	-48.6
Cc1cc(NC(=O)c2ccccc2F)ncc1NC(=O)c1cccs1	-47.5
COc1cccc(-c2ccc(SCc3ccccn3)nn2)c1	-63.5
Cc1ccsc1C(=O)OCc1csc(-c2ccccc2)n1	-101.8
COc1ccccc1C(=O)Nc1nsc(-c2ccccc2)n1	-42.1
COc1ccc(/C=N/NC(=O)c2[nH]ncc2Br)c(OC)c1	-58.6
Cc1ccnc(NC(=O)/C=C/c2cccs2)c1	-41.2
Cn1ccs/c1=N\C(=O)Nc1ccccc1	-33.6
